Bioassay records from PubChem BioAssay.
tim23-1 inh: tim23-1 yeast growth inhibition. S. cerevisiae tim23-1 growth, BacTiter-Glo luminescence, 24 h. inhibition, % at 20 µM. 330,000 tested, 1.3% active. AID 463212;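 active = growth inhibition of the mutant yeast at or above 50%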;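 note: temperature-sensitive mutant grown at 25 °C; plate controls were DMSO-treated mutant yeast for no effect and medium wells lacking yeast for full effect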
NALP1 yeast inh: NALP1 inhibition; AID 2071; inhibition, % at 10 µM; 280,000 tested, 0.61% active; S. cerevisiae NALP1/ASC/caspase-1 growth, X-gal OD620, 72 h; in the data active = inhibition mostly above about 24%, no sharp cut-off; inactive = mostly below about 32%
NLRP3 yeast inh: NALP3 inhibition in yeast; 330,000 tested, 0.39% active; AID 2825; Yeast reconstituted NLRP3/ASC/caspase-1, beta-gal luminescence, 24 h; inhibition, % at 10 µM;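 active = inhibition of 50% or more; inactive = inhibition below 50%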;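 note: plate controls were induced DMSO wells for no effect and uninduced yeast grown without galactose for full effect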
tim10-1 inh: inhibits growth of tim10-1 mutant yeast. S. cerevisiae tim10-1 ts strain growth, BacTiter-Glo, 24 h. inhibition, % at 20 µM. 330,000 tested, 2.2% active;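 active = inhibition of at least 40%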;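 note: mutant grown at 25 °C; 0% = DMSO wells with yeast and 100% = wells holding no yeast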
V-ATPase pHluor: alters yeast V-ATPase proton transport; S. cerevisiae, pHLuorin cytosolic pH fluorescence; response, % at 10 µM; 350,000 tested, 0.37% active; AID 504577; in the data active = response mostly above about 7.3%, no sharp cut-off; inactive = mostly below about 5.4%; note: actives read high
TIM10 inh: growth inhibitors of TIM10 yeast strain; S. cerevisiae TIM10 strain growth, BacTiter-Glo luminescence, 24 h; inhibition, % at 10 µM; 330,000 tested, 1.4% active;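 active = inhibition of 40% or more at the single tested concentration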;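 note: wild-type TIM10 isogenic control strain grown at permissive 25 °C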
tim10 confirm: TIM10 yeast growth inhibition, confirmed | shares compounds with TIM10 inh | S. cerevisiae tim10 strain growth, BacTiter-Glo luminescence, 24 h | inhibition, % at 10 µM | 4,600 tested, 63% active | AID 463215;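 active = inhibition of yeast growth at or above a set limit in either of two replicates at 10 µM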;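 note: this counterscreen used the strain with wild-type TIM10; 0% = yeast with DMSO and 100% = medium wells lacking yeast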
* marks the source's active call; other numbers are inactive results; / = no result given. Compounds with a hit are over-represented: about 4.2% of the library has one in this group of screens.

SMILES | tim23-1 inh | NALP1 yeast inh | NLRP3 yeast inh | tim10-1 inh | V-ATPase pHluor | TIM10 inh | tim10 confirm
CC(=O)Nc1ccc(S(=O)(=O)N(C)CC(=O)N(C)Cc2sccc2C)cc1 | -1.1 | / | 2.8 | -3.1 | 3.8 | 5.2 | /
CC(=O)CC(=O)Nc1ccc(Cl)cn1 | 24.9 | 15.0 | 12.5 | 14.3 | -0.5 | 11.7 | /
CC(C)CCOP(=O)(c1ccc(N(C)C)cc1)C(O)c1ccc(C(C)C)cc1 (stereo not drawn) | 24.0 | -5.5 | -83.9 | 30.1 | -1.3 | 40.0 | 36.3*
O=C(/C=C/C(=O)N1CCc2ccccc2C1)N1CCc2ccccc2C1 | 35.7 | 6.1 | 11.5 | 39.2 | -4.3 | 6.0 | /
FC(F)Oc1ccc(NC(=S)NC23CC4CC(CC(C4)C2)C3)cc1 | 44.1 | 5.0 | 20.9 | 17.4 | 0.5 | 52.3* | 34.8*
CCCC(=O)NC(=S)Nc1cccc(NC(=O)c2ccc(Cl)cc2Cl)c1 | 2.3 | 22.9 | 6.6 | 7.7 | 3.2 | 5.4 | /
CC(C)(C)c1ccc(-n2nc(C#N)c(Cl)cc2=O)cc1 | -35.9 | -13.5 | 30.5 | 20.5 | 2.9 | 47.7* | 47.3*
CC(=O)NCCn1c(SCc2ccccc2C)nc2ccccc2c1=O | 33.9 | 4.4 | 9.8 | 22.0 | -3.5 | 13.3 | /
Cc1cc(NC(=O)CCC(=O)N(CCC(C)C)C(C(=O)NC2CCCC2)c2ccccc2C)no1 (stereo not drawn) | 11.0 | 9.9 | 24.8 | 13.3 | -1.6 | 5.0 | /
N#Cc1ccc(OC(=O)C2CCN(C3=NS(=O)(=O)c4ccccc43)CC2)cc1 | 0.0 | / | 0.2 | 4.7 | 0.5 | -2.6 | /
N#C/C(=C\c1cccnc1)c1nc2ccccc2[nH]1 | 13.5 | -14.8 | 12.5 | 18.5 | -4.6 | 75.2* | -1.9
Cc1cc(C)c(-n2c(C)cc(/C=C3/NC(=O)NC3=O)c2C)c(C)c1 | 22.7 | 8.0 | 7.6 | 37.9 | / | 52.1* | -13.1
CCOC(=O)c1sc(NC(=O)c2cccc(S(=O)(=O)N3CCN(C)CC3)c2)cc1C | -3.4 | -17.9 | -6.5 | 6.4 | -10.2 | 15.7 | /
COc1ccc(Cc2nc(C(=O)Nc3ccc(Cl)cc3)cs2)cc1 | 24.3 | 5.7 | 11.5 | 26.9 | 16.7 | 46.7* | 36.8*
CN(C)CCCNc1cc(C(C)(C)C)nc2c(-c3ccc(Cl)cc3)cnn12 | -17.4 | 23.7 | 5.2 | -15.0 | 0.4 | 54.7* | 60.2*
CCO[C@@H]1OC(C(=O)N2CCN(Cc3ccccc3)CC2)=C[C@H](c2coc3ccccc3c2=O)[C@H]1CCCO | 4.0 | -0.5 | 25.4 | -9.3 | 0.9 | 3.5 | /
Cc1ccc(C2=NOC(=O)/C2=C\c2ccccc2)cc1 | 27.3 | / | 20.8 | 19.3 | 6.1 | 9.4 | /
COc1ccc(C)cc1NC(=O)CN(C)S(=O)(=O)c1ccc2c(c1)CC(C)N2C(C)=O (stereo not drawn) | 26.2 | 23.8 | 1.5 | 24.0 | -0.2 | 18.8 | /
O=C(Nc1c(F)cccc1F)c1cnc(N2CCN(c3ccccn3)CC2)c2ccccc12 | 30.8 | 11.7 | 17.6 | 34.8 | 6.9 | 43.2* | 38.2*
O=C(NCc1ccncc1)c1cccc(S(=O)(=O)Nc2ccc(F)cc2)c1 | -8.3 | / | -1.7 | 2.8 | -1.7 | 1.4 | /
CCOC(=O)N1CCN(C(=O)c2ccc3c(c2)sc2nc(-c4ccccc4)cn23)CC1 | 39.7 | 13.6 | 11.6 | 35.5 | -2.9 | 44.5* | 52.8*
Cc1cc(C)c(S(=O)(=O)N2CCC(C(=O)NCc3ccc(Cl)cc3Cl)CC2)c(C)c1 | 30.3 | 4.1 | 47.5 | 29.5 | 3.0 | 56.1* | 50.6*
CCOC(=O)N1CCN(C(=O)c2ccc3c(c2)N=C(CC)c2cc(C)ccc2S3)CC1 | 30.2 | -9.0 | 9.3 | 20.5 | 0.1 | 40.4* | 6.2
CCc1noc(C)c1C(=O)Nc1nnc(CC(C)C)s1 | -3.5 | / | 14.0 | -23.6 | -0.2 | 0.9 | /
CC(C)(C)c1nc(NC(=O)Nc2ccccc2)sc1Br | 1.9 | 18.0 | 24.2 | 34.6 | -1.6 | 49.0* | 48.7*
SMILES | tim23-1 inh | NALP1 yeast inh | NLRP3 yeast inh | tim10-1 inh | V-ATPase pHluor | TIM10 inh | tim10 confirm
Cc1[nH]n(-c2ccccc2)c(=O)c1Sc1ccc(Cl)cc1 | 20.8 | -2.9 | -16.4 | 13.5 | 2.1 | 19.3 | /
CCCCOC(=O)c1ccc(NC(=O)c2ccoc2C)cc1 | 27.0 | -0.6 | 19.0 | 34.3 | 0.7 | 41.1* | 2.4
CCN1C(=O)N/C(=C/c2cc(C)n(Cc3ccccc3)c2C)C1=O | -3.1 | 9.6 | 4.9 | 16.7 | 1.9 | 95.3* | -9.8
Cn1c(SCc2ccc(C#N)cc2)nnc1-c1ccncc1 | -10.4 | -1.0 | 11.3 | -13.8 | -2.8 | -11.7 | /
N=C1N(/N=C/c2ccccc2)C(=Nc2ccccc2)C(=S)N1c1ccccc1 | 47.2 | 3.4 | 14.7 | 36.5 | 7.4 | 57.2* | 35.3*
N=C1C(c2ccccc2)=C(O)CN1c1cccc(S(=O)(=O)N2CCOCC2)c1 | 6.8 | 0.0 | 16.7 | -8.2 | -0.5 | 4.5 | /
COCCNC(=O)C1CCC(CNS(=O)(=O)c2ccccc2)CC1 (stereo not drawn) | -7.7 | -7.3 | 6.7 | -6.7 | 2.4 | 0.4 | /
COC(=O)C(C)N(C(=O)c1cccc2ccccc12)c1c(C)cccc1C (stereo not drawn) | 44.4 | 7.8 | -7.5 | 27.2 | 4.8 | 41.8* | 30.8*
Cc1ccc(NC(=S)NC(=O)C2CCCC2)c(Br)c1 | 44.5 | / | 31.4 | 26.6 | 2.7 | 41.2* | 35.1*
Cc1cc(C)cc(C(=O)OCC(=O)NC(=O)NC2CCCC2)c1 | 11.3 | / | 19.0 | -19.1 | -3.4 | 96.4* | -19.7
Cc1cc(C)nc(SCc2cc(=O)c(OC(=O)c3ccco3)co2)n1 | 37.1 | 32.8 | 13.9 | 17.7 | 5.5 | 42.0* | 37.0*
C=CCn1c(O)c(N=NC(=S)Nc2ccccc2C)c2cc(S(=O)(=O)N3CCOCC3)ccc21 | 21.7 | 6.3 | 1.0 | 19.3 | 0.1 | 16.7 | /
CCOc1ccc(-n2cnc3scc(-c4ccc(OC)c(OC)c4)c3c2=O)cc1 | 26.6 | 8.1 | 16.9 | 35.9 | 0.8 | 40.6* | 16.4
CCOC(=O)/C=C/C(=O)OCC(=O)NCc1ccccc1 | 34.4 | 31.4 | 13.5 | 36.3 | -1.3 | 41.6* | 21.1
CCn1c(CNc2ccc(Cl)cc2)nnc1SCC(=O)OC1CCCCC1 | 20.3 | 14.9 | 0.5 | 31.6 | -0.5 | 45.2* | -7.9
CC(C)(C)c1ccc(C(=O)NN=C2CCCC2)cc1 | 27.2 | 5.7 | 4.8 | 10.1 | -3.3 | 3.2 | /
O=C(N/N=C/c1ccc(-c2cccc(C(F)(F)F)c2)o1)c1cccc(F)c1 | 27.4 | 15.2 | -15.3 | 5.0 | -1.1 | 44.9* | 39.5*
CN(C)S(=O)(=O)c1ccc(C(=O)NCC(C)(C)CN=C2NS(=O)(=O)c3ccccc32)cc1 | -4.3 | 20.3 | 2.2 | -16.0 | 0.4 | 1.0 | /
Cc1cccc(CN(C)C[C@H]2OCc3cnnn3CCCC(=O)N([C@H](C)CO)C[C@@H]2C)c1 | / | / | / | / | -1.7 | / | /
CCn1c(-c2cc(-c3ccc(C)cc3)nc3ccccc23)n[nH]c1=S | 49.1 | 5.1 | 39.6 | 33.4 | 3.3 | 41.6* | 40.9*
O=C(/C=C/c1cccc(F)c1)Nc1ccc(S(=O)(=O)N2CCOCC2)cc1 | 24.5 | / | 15.6 | 10.8 | -1.8 | 67.8* | 45.0*
CCOc1ccc(N(CC(=O)N2CCC(Cc3ccccc3)CC2)S(C)(=O)=O)cc1 | 31.3 | 5.7 | 12.1 | 38.3 | 0.9 | 25.6 | /
